Laboratory results from PubChem BioAssay (NCATS).
Where “and” joins values, the source holds several entries; their conditions need not be identical. Identical values can stand only once. Inconclusive results are not listed. Calls of active or inactive are those of the source. Calls follow the shape of the dose curve; as a rule, active = well fitted curve in the direction sought with a large enough effect; inconclusive = small, poorly fitted or top-dose-only effect, or another doubt; inactive = no such curve, though single readings can be large; an effect the other way counts as inactive or inconclusive.

Legend:
[1] = molecular target: Cellular tumor antigen p53 (Homo sapiens) (UniProt P04637); assay: Primary qHTS for small molecule compounds that upregulate eGFP-tagged delta133p53alpha (in N-terminal) cells. (AID 2060322); conditions: NCI-H358 eGFP-delta133p53alpha fluorescence, 24 h; activation: active compounds read high; also: nearly all actives have a fitted effect of over 75% in size;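 as to activation: series mostly up to about 56 µM; 0% = DMSO vehicle and 100% = reference activator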
Cellular tumor antigen p53 (Homo sapiens), sequence (P04637 whole entry, looked up): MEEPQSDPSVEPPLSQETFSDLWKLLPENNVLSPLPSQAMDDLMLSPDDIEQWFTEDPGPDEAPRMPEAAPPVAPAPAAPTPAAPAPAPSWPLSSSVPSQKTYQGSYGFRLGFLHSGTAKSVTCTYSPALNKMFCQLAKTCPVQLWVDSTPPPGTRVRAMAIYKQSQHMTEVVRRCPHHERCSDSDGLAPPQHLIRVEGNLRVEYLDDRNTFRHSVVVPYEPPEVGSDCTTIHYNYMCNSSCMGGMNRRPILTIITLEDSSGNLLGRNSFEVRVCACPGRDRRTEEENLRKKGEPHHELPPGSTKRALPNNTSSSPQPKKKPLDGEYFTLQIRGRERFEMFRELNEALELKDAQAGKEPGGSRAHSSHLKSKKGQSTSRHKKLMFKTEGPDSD
How it was run: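 NCI-H358 cells pre-induced 24 h with 10 ng/ml doxycycline to express N-terminal eGFP-delta133p53alpha, then dosed 24 h at 37C without doxycycline; fixed, Hoechst-stained, GFP intensity by laser scanning cytometry, normalized to DMSO (0%) and 57.5 uM 5-azacytidine (100%).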

[2] = BET inhibitor-based combinations targeting novel dependencies in MECOM-rearranged (r) AML: SET-2 cell line (AID 2202231); conditions: SET-2 AML cells viability, CellTiter-Glo luminescence, 48 h; viability: active compounds read low, concentration not given here; also: nearly all actives have a fitted effect of over 35% in size;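 as to viability: plate controls were DMSO treated cells for no effect and wells without cells for full effect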
How it was run: (§1)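 Each compound was tested at eleven concentrations on cells seeded at 500/well. After two days' incubation, ATP-based luminescence reported viability; responses relative to DMSO and blank wells yielded AUC and cell-line-centred Z-AUC.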

[3] = BET inhibitor-based combinations targeting novel dependencies in MECOM-rearranged (r) AML: OCI-AML3 cell line (AID 2202232); conditions: Potency: OCI-AML3 viability; also: nearly all actives have a fitted effect of over 35% in size;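 as to viability (% of control): series mostly up to about 46 µM; plate controls were DMSO vehicle wells for no effect and wells without cells for full effect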
How it was run: as §1

[4] = BET inhibitor-based combinations targeting novel dependencies in MECOM-rearranged (r) AML: MV-4-11 cell line (AID 2202233); also: nearly all actives have a fitted effect of over 45% in size;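 as to viability, % of control: plate controls were DMSO for no effect and blank wells for full effect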
How it was run: (§2)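 First, 500 cells per well were seeded; next, drugs were pinned as 11-point doses; then plates sat 48 hr in the incubator; finally CellTiter-Glo was added and luminescence read, with AUC and Z-AUC computed.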

[5] = BET inhibitor-based combinations targeting novel dependencies in MECOM-rearranged (r) AML: HNT-34 cell line (AID 2202234); also: nearly all actives have a fitted effect of over 35% in size;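 as to viability (% of control): plate controls were vehicle wells for no effect and cell-free wells for full effect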
How it was run: as §2

[6] = BET inhibitor-based combinations targeting novel dependencies in MECOM-rearranged (r) AML: UCSD-AML1 cell line (AID 2202235); also: nearly all actives have a fitted effect of over 40% in size;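 as to viability (% of control): series mostly up to about 46 µM; plate controls were DMSO vehicle wells for no effect and blank wells for full effect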
How it was run: as §2

[7] = BET inhibitor-based combinations targeting novel dependencies in MECOM-rearranged (r) AML: AML-194 cell line (AID 2202237; also: nearly all actives have a fitted effect of over 40% in size;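 as to viability (% of control): plate controls were vehicle wells for no effect and wells without cells for full effect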)
How it was run: as §1

[8] = BET inhibitor-based combinations targeting novel dependencies in MECOM-rearranged (r) AML: AML-191 cell line (AID 2202236; also: nearly all actives have a fitted effect of over 35% in size;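 as to viability (% of control): plate controls were vehicle wells for no effect and wells without cells for full effect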)
How it was run: as §1
Potency is read from the fitted curve at half-maximal effect.

Cc1nc(-c2ccc(OCC(C)C)c(C#N)c2)sc1C(=O)O
inactive: activation [1] 4.32% and -8.37% | viability [2] 109% | Potency [3] | Potency [4] | Potency [5] | Potency [6] | Potency [7]

Cc1cccc(-c2[nH]c(C(C)(C)C)nc2-c2ccc3c(c2)OCO3)n1
active: Potency [2] 16.6 µM | Potency [3] 3.72 µM | Potency [4] 2.95 µM | Potency [5] 6.61 µM | Potency [8] 6.61 µM | Potency [7] 6.61 µM
inactive: activation [1] -10.9%

O=S(=O)(O)CCS
inactive: activation [1] 32.2% and 4.28% | viability [2] 120% | Potency [3] | Potency [4] | Potency [5] | Potency [6] | Potency [8] | Potency [7]

C#C[C@]1(O)CC[C@H]2[C@@H]3CCc4cc(OC)ccc4[C@H]3CC[C@@]21C
inactive: activation [1] -5.08% | viability [2] 117% | Potency [3] | Potency [4] | Potency [5] | Potency [6] | Potency [7]

O=C(O)CSCC(=O)NC1CCSC1=O (centres undefined)
inactive: activation [1] -13.1% and -8.37% | viability [2] 95.2% | Potency [3] | Potency [4] | Potency [5] | Potency [6] | Potency [8] | Potency [7]

C[C@H]1COc2c(N3CCN(C)CC3)c(F)cc3c(=O)c(C(=O)O)cn1c23
inactive: activation [1] -12.8% | viability [2] 108% | Potency [3] | Potency [4] | Potency [5] | Potency [6] | Potency [8] | Potency [7]

Cc1cn([C@@H]2C[C@@H](O)[C@H](CO)O2)c(=O)[nH]c1=O
inactive: activation [1] -12.7% | viability [2] 103% | Potency [3] | Potency [4] | Potency [5] | Potency [6] | Potency [7]

CN[C@H]1CCc2cc(OC)c(OC)c(OC)c2-c2ccc(OC)c(=O)cc21
active: Potency [2] 0.186 µM | Potency [3] 0.0934 µM | Potency [4] 0.105 µM | Potency [5] 0.0833 µM | Potency [6] 0.105 µM | Potency [8] 0.105 µM | Potency [7] 0.105 µM
inactive: activation [1] 7.86%

OC(Cn1cncn1)(Cn1cncn1)c1ccc(F)cc1F
inactive: activation [1] 6.21% and 14.6% | viability [2] 116% | Potency [3] | Potency [4] | Potency [5] | Potency [6] | Potency [8] | Potency [7]

CN(C)c1ccc2nc3ccc(=[N+](C)C)cc-3sc2c1
active: Potency [1] 17.4 µM | Potency [2] 5.9 µM | Potency [3] 5.25 µM | Potency [4] 2.63 µM | Potency [5] 7.42 µM | Potency [6] 9.34 µM | Potency [8] 2.95 µM | Potency [7] 4.68 µM

CC(C)C(C)C=CC(C)C1CCC2C3=CC=C4CC(O)CCC4(C)C3CCC21C (centres undefined)
inactive: activation [1] 11% | viability [2] 121% | Potency [3] | Potency [4] | Potency [5] | Potency [7]

COc1cc2c(cc1OC)CC(=O)N(CCCN(C)C[C@H]1Cc3cc(OC)c(OC)cc31)CC2
inactive: activation [1] -11.1% | viability [2] 111% | Potency [3] | Potency [4] | Potency [6] | Potency [8] | Potency [7]

C[C@@H](CN1CC(=O)NC(=O)C1)N1CC(=O)NC(=O)C1
inactive: activation [1] -3.95% and 20.4% | viability [2] 92.4% | Potency [5]
active: Potency [3] 18.6 µM | Potency [4] 14.8 µM | Potency [8] 13.2 µM | Potency [7] 16.6 µM

Nc1ccn(C[C@@H](CO)OCP(=O)(O)O)c(=O)n1
inactive: activation [1] -2.13% | viability [2] 113% | viability (% of control) [3] 113% [at 8.46 µM] | viability, % of control [4] 126% [at 8.46 µM] | viability (% of control) [6] 104% [at 8.46 µM] | viability (% of control) [8] 91.5% [at 8.46 µM] | viability (% of control) [7] 105% [at 8.46 µM]

CC[C@@H]1C(=O)N(C)c2cnc(Nc3ccc(C(=O)NC4CCN(C)CC4)cc3OC)nc2N1C1CCCC1
inactive: activation [1] 7.53%
active: Potency [2] 0.468 µM | Potency [3] 0.0525 µM | Potency [4] 0.105 µM | Potency [6] 0.105 µM | Potency [8] 0.166 µM | Potency [7] 0.332 µM

CCOC(=O)[C@H](CCc1ccccc1)N[C@@H](C)C(=O)N1CCC[C@H]1C(=O)O
inactive: activation [1] 0% | viability [2] 92.2% | Potency [3] | Potency [4] | Potency [5] | Potency [8] | Potency [7]

O=C1C(Cl)=C(NCCN2CCOCC2)C(=O)c2ncccc21
active: Potency [1] 27.3 µM | Potency [2] 3.72 µM | Potency [3] 3.72 µM | Potency [4] 2.09 µM | Potency [6] 8.33 µM | Potency [8] 7.42 µM | Potency [7] 7.42 µM

O=C(NCCS(=O)(=O)c1ccc(C(F)(F)F)cn1)c1ccc(Cl)cc1
inactive: activation [1] 6.23% | viability [2] 108% | Potency [3] | Potency [4] | Potency [5] | Potency [8] | Potency [7]

CC(C)(C)COc1ccc(-n2cc(C(=O)O)cn2)cc1C#N
active: Potency [3] 10.5 µM
inactive: activation [1] -16.6% | viability [2] 95.2% | Potency [4] | Potency [5] | Potency [7]

CS(=O)(=O)OCCCCOS(C)(=O)=O
inactive: activation [1] -9.57% | viability [2] 114% | Potency [3] | Potency [4] | Potency [6] | Potency [8] | Potency [7]

OC[C@H]1OC(O)C[C@@H](O)[C@H]1O (some centres undefined)
inactive: activation [1] 27.8% | viability [2] 110% | Potency [3] | Potency [4] | Potency [6] | Potency [8]

CC(C)(Cc1ccc2ccccc2c1)NC[C@@H](O)COc1cccc(Cl)c1C#N
active: Potency [2] 18.6 µM | Potency [3] 16.6 µM | Potency [4] 16.6 µM | Potency [5] 16.6 µM | Potency [8] 10.5 µM | Potency [7] 10.5 µM
inactive: activation [1] 19.8%

C[C@@H](Oc1cc(-n2cnc3ccc(CN4CCN(C)CC4)cc32)sc1C(N)=O)c1ccccc1C(F)(F)F
active: Potency [2] 0.105 µM | Potency [3] 0.0468 µM | Potency [4] 0.105 µM | Potency [6] 0.118 µM | Potency [8] 0.0934 µM
inactive: activation [1] 2.47%

COc1c2occc2cc2ccc(=O)oc12
active: Potency [3] 10.5 µM
inactive: activation [1] -0.837% and 22.7% | viability [2] 98.3% | Potency [4] | Potency [5] | Potency [7]

O=C1NC(O)CCN1[C@@H]1O[C@H](CO)[C@H](O)[C@H]1O (some centres undefined)
inactive: activation [1] -10.6% | viability [2] 115% | Potency [3] | Potency [4] | Potency [5] | Potency [8] | Potency [7]

CN(CC(=O)N(Cc1ccc(C2CCCCC2)cc1)c1ccc(C(=O)O)c(O)c1)S(=O)(=O)c1c(F)c(F)c(F)c(F)c1F
inactive: activation [1] 37.6% | viability [2] 114% | Potency [7]
active: Potency [3] 9.34 µM | Potency [4] 6.61 µM | Potency [5] 6.61 µM | Potency [8] 26.3 µM

COc1cc([C@@H]2c3cc4c(cc3[C@H](O)[C@H]3COC(=O)[C@H]23)OCO4)cc(OC)c1OC
active: Potency [2] 0.0372 µM | Potency [3] 0.0372 µM | Potency [4] 0.0417 µM | Potency [6] 0.0417 µM | Potency [8] 0.0372 µM
inactive: activation [1] 24.1%

C#C[C@]1(O)CC[C@H]2[C@@H]3CCC4=CC(=O)CC[C@@H]4[C@H]3CC[C@@]21CC
inactive: activation [1] -5.86% | viability [2] 103% | Potency [3] | Potency [5] | Potency [7]
active: Potency [4] 13.2 µM

CNC(=O)Nc1ccc(-c2nc(N3CC4CCC(C3)O4)c3cnn(C4CCC5(CC4)OCCO5)c3n2)cc1
active: Potency [2] 0.263 µM | Potency [3] 0.105 µM | Potency [4] 0.166 µM | Potency [6] 0.0295 µM | Potency [8] 0.0295 µM
inactive: activation [1] 8.27%

Cc1cccc(-c2nn(C(=S)Nc3ccccc3)cc2-c2ccnc3ccccc23)n1
inactive: activation [1] 44.1% | viability [2] 97.5% | Potency [3] | Potency [4] | Potency [6] | Potency [8] | Potency [7]

Cc1ccc(C(C)(O)c2nc3ccccc3s2)c(C)c1 (centres undefined)
inactive: activation [1] 5.91% | Potency [3] | Potency [6] | Potency [8] | Potency [7]
active: Potency [2] 13.2 µM | Potency [4] 18.6 µM

OC(c1cc(C(F)(F)F)nc2c(C(F)(F)F)cccc12)C1CCCCN1 (centres undefined)
active: Potency [2] 26.3 µM | Potency [3] 18.6 µM | Potency [4] 20.9 µM | Potency [5] 23.5 µM | Potency [8] 23.5 µM | Potency [7] 20.9 µM
inactive: activation [1] -0.154%

COc1c(C)c2c(c(O)c1C/C=C(\C)CCC(=O)OCCN1CCOCC1)C(=O)OC2
inactive: activation [1] -10.7%
active: Potency [2] 1.32 µM | Potency [3] 1.32 µM | Potency [4] 0.662 µM | Potency [6] 1.18 µM | Potency [8] 1.32 µM

CCc1cc(-c2n[nH]c(C)c2-c2ccc3c(c2)OCCO3)c(O)cc1O
active: Potency [2] 14.8 µM | Potency [3] 18.6 µM | Potency [4] 4.68 µM | Potency [5] 14.8 µM | Potency [7] 16.6 µM
inactive: activation [1] 2.7%

CCOCC(O)COc1ccc(NC(=O)CC[S+](C)C)cc1 (centres undefined)
inactive: activation [1] -1.78% | viability [2] 62.2% | Potency [3] | Potency [4] | Potency [6] | Potency [8] | Potency [7]

CN[C@@H]1CN(c2ccc3c(=O)c(C(=O)O)cn(-c4nccs4)c3n2)C[C@@H]1OC
active: Potency [2] 3.23 µM | Potency [3] 1.15 µM | Potency [4] 0.323 µM | Potency [5] 1.15 µM | Potency [8] 1.82 µM | Potency [7] 1.29 µM
inactive: activation [1] 8.83%

CCC(C)SSc1ncc[nH]1 (centres undefined)
inactive: activation [1] -4.29%
active: Potency [2] 11.8 µM | Potency [3] 8.33 µM | Potency [4] 2.63 µM | Potency [6] 7.42 µM | Potency [8] 5.25 µM | Potency [7] 7.42 µM

CC(C)C[C@H](NC(=O)CNC(=O)c1cc(Cl)ccc1Cl)B(O)O
active: Potency [1] 17.2 µM | Potency [2] 0.105 µM | Potency [3] 0.118 µM | Potency [4] 0.148 µM | Potency [5] 0.132 µM | Potency [8] 0.166 µM | Potency [7] 0.332 µM

COc1ccc2cc3[n+](cc2c1OC)CCc1cc2c(cc1-3)OCO2
inactive: activation [1] -7.97% | Potency [6]
active: Potency [2] 16.6 µM | Potency [3] 4.17 µM | Potency [4] 5.9 µM

COc1cc2c(cc1OC)[C@@H]1C(=O)c3ccc4c(c3O[C@@H]1CO2)C=CC(C)(C)O4
active: Potency [2] 13.2 µM | Potency [3] 0.525 µM | Potency [4] 6.61 µM | Potency [5] 23.5 µM | Potency [8] 9.34 µM | Potency [7] 20.9 µM
inactive: activation [1] -3.86%
